“And” between values parts separate entries of the source, which are not always exact repeats. Equal entries are not always repeated. Results filed as inconclusive are left out. A call without a number means that no potency is given here. The source made the active and inactive calls. The call rests on the fitted dose curve; in most records, active means well fitted cell-killing curve with a large enough effect; inconclusive means small, poorly fitted or top-dose-only effect; inactive means no such curve, though single readings can be large or run the other way.
Assay: qHTS of pediatric cancer cell lines to identify multiple opportunities for drug repurposing: Primary screen for OHS-50 cells (AID 1347103); further: nearly all actives have a fitted effect of over 40% in size
Conditions: OHS-50 osteosarcoma viability, CellTiter-Glo luminescence, 48 h; series mostly up to 57.3 µM
Excerpt: Drug repurposing or repositioning has been offered as a strategy for drug development in oncology programs. This approach has special potential for childhood cancers and other rare or orphan diseases, where the expected return on new drug development has been a disincentive to pharmaceuticals.
In this project we exploit the poly-pharmacology of drugs to discover new indications via phenotypic screening of a panel of 19 well-characterized cell lines derived from solid tumors seen in children and adolescents. The goal is to identify approved drugs with previously unrecognized anticancer properties that has the potential to reveal new mechanisms and biological processes involved in carcinogenesis or drug resistance. We employed a titration-based paradigm (quantitative high-throughput screening or qHTS), where all compounds were tested at multiple concentrations for their effect on cell viability. Concentration-response curves (CRCs) were derived directly from the primary screen, and both potency and efficacy values were used to identify compounds with robust bioactivity profiles. We screened the NIH Chemical Genomics Center (NCGC) Pharmaceutical Collection (NPC) and Mechanism Interrogation Plate (MIPE) small molecule collections of approved and investigational compounds against these cell lines; and measured metabolically active cells after 48 hours of compound treatment as a proxy for cell viability.
Assay Submitter: Nathalia J. Martinez, National Center for Advancing Translational Sciences, National Institutes of Health, Rockville, MD, USA; email: natalia.martinez@nih.gov
[1] Shen, M et al. Quantitative high-throughput phenotypic screening of pediatric cancer cell lines identifies multiple opportunities for drug repurposing. Oncotarget 2017 Dec 19;9(4):4758-4772. PMID 29435139.
The cells were obtained from University of North Carolina (UNC), Pediatric Preclinical Testing Program (PPT), and Coriell Institute (CI).
qHTS cell viability assay:
Cells were assayed in growth media at a density of 500-1,000 cells/well. Five microliters of cells were dispensed into 1,536-well, white, solid-bottom, TC-treated plates (Greiner Bio One) using a multidrop dispenser and incubated at 37 degrees C, 5% CO2, under a humidified atmosphere for 5 hours. Twenty-three nanoliters of compounds and controls (neutral control DMSO or positive control bortezomib at final concentration of 2.3 µM) were subsequently transferred by Kalypsys pintool. For primary screens, the MIPE collection was tested at 11-point dilutions (final concentrations range from 0.78 nM to 46 µM) and the NPC collection at 8-point dilutions (final concentrations range from 0.59 nM to 46 µM). Compounds tested in follow-up screens were assayed at 11-point dilutions. Cells were incubated for 48 hours, followed by addition of 3 µL of CellTiter-Glo (Promega). After a 15 min incubation at room temperature, samples were analyzed for luminescence intensity using a ViewLux High-throughput CCD imager equipped with clear filters.
Potency means the concentration at half of the fitted maximal effect.

| SMILES | Potency |
| --- | --- |
| CCOC(=O)C(C)Oc1cccc2c(=O)n(CC(=O)Nc3ccc4c(c3)OCCO4)ccc12 (stereo not given) | inactive |
| NC(=NCc1ccccc1)NC(=O)c1nc(Cl)c(N)nc1N | inactive |
| NCCCCNCCCN | inactive |
| O=C(OC1C[C@H]2CC[C@@H](C1)[N+]21CCCC1)C(O)(c1ccccc1)c1ccccc1 (stereo not given in full) | inactive |
| COc1cc(C(C)=O)ccc1OCCCN1CCC(c2noc3cc(F)ccc23)CC1 | 21.7 µM (active) and 19.5 µM (active) |
| O=C(CCc1ccc(O)cc1)c1c(O)cc(O)cc1O | 432 nM (active) |
| O=C(O)CCNC(=O)c1ccc(N=Nc2ccc(O)c(C(=O)O)c2)cc1 | inactive |
| O=C(CS(=O)Cc1ccco1)NCC=CCOc1cc(CN2CCCCC2)ccn1 (stereo not given) | inactive |
| Clc1ccc(C(Cn2ccnc2)OCc2ccc(Sc3ccccc3)cc2)c(Cl)c1 (stereo not given) | inactive |
| CC1Cc2ccccc2N1NC(=O)c1ccc(Cl)c(S(N)(=O)=O)c1 (stereo not given) | inactive |
| CCCCC(CC)COC(=O)C(C#N)=C(c1ccccc1)c1ccccc1 (stereo not given) | 13.8 µM (active) and 24.3 µM (active) |
| Cc1ccc(Nc2nccc(N(C)c3ccc4c(C)n(C)nc4c3)n2)cc1S(N)(=O)=O | 5500 nM (active) |
| Clc1ccc(C(Cn2ccnc2)OCc2c(Cl)cccc2Cl)c(Cl)c1 (stereo not given) | 19.5 µM (active) and 24.3 µM (active) |
| O=C(c1ccccc1)c1ccc2n1CCC2C(=O)O (stereo not given) | inactive |
| Nc1ncn([C@H]2C[C@H](O)[C@@H](CO)O2)c(=O)n1 | inactive |
| Cc1cc(=O)c2c(O)c3c(O)cc(=O)c4c3c3c(cc(O)c1c23)C(C)(C)C=4O | 1.51 µM (active) and 2.43 µM (active) |
| Clc1ccc2c(N3CCN(CCCN4CCN(c5ccnc6cc(Cl)ccc56)CC4)CC3)ccnc2c1 | inactive |
| CCOC(=O)c1c(C)n(C)c2ccc(O)cc12 | inactive |
| CN(C)C(=O)[C@H](O)[C@H](Cc1ccccc1)NC(=O)c1cc2cc(Cl)ccc2[nH]1 | inactive |
| Cc1cc2c(s1)Nc1ccccc1N=C2N1CCN(C)CC1 | inactive |

| SMILES | Potency |
| --- | --- |
| NNc1nncc2ccccc12 | inactive |
| CCCCN(CCCC)CCC(O)c1cc2c(Cl)cc(Cl)cc2c2cc(C(F)(F)F)ccc12 (stereo not given) | 30600 nM (active) |
| CCOc1cc(CC(=O)N[C@@H](CC(C)C)c2ccccc2N2CCCCC2)ccc1C(=O)O | inactive |
| N=C(N)c1ccc2cc(OC(=O)c3ccc(N=C(N)N)cc3)ccc2c1 | inactive |
| CC(=O)O[C@H]1C(=O)[C@@]2(C)C([C@H](OC(=O)c3ccccc3)[C@]3(O)C[C@H](OC(=O)[C@H](O)[C@@H](NC(=O)c4ccccc4)c4ccccc4)C(C)=C1C3(C)C)[C@]1(OC(C)=O)CO[C@@H]1C[C@@H]2O (stereo not given in full) | 1 nM (active) |
| c1cnc2cc3c(cc2n1)C1CNCC3C1 | inactive |
| COc1cc2nc(N3CCN(C(=O)C4CCCO4)CC3)nc(N)c2cc1OC (stereo not given) | inactive |
| CN(C)CCc1c[nH]c2ccc(Cn3cncn3)cc12 | inactive |
| Cc1nc(-c2ccc(OCC(C)C)c(C#N)c2)sc1C(=O)O | inactive |
| Nc1cccc2c1CN(C1CCC(=O)NC1=O)C2=O (stereo not given) | inactive |
| CC(S)C(=O)NCC(=O)O (stereo not given) | inactive |
| CC(C)c1ccc2oc3nc(N)c(C(=O)O)cc3c(=O)c2c1 | inactive |
| CN(C)C(=O)COC(=O)Cc1ccc(OC(=O)c2ccc(N=C(N)N)cc2)cc1 | inactive |
| CCCOc1ccc2nc(NC(=O)OC)[nH]c2c1 | 61.7 nM (active) and 13.7 nM (active) |
| O=C1NC(=O)C(c2ccccc2[N+](=O)[O-])=C1Nc1ccc(O)c(Cl)c1 | inactive |
| c1ccc2[nH]c(-c3cscn3)nc2c1 | inactive |
| COC(=O)C1=C(C)NC(C)=C(C(=O)OC(C)C)C1c1cccc2nonc12 (stereo not given) | inactive |
| O=C(O)c1cccnc1Nc1cccc(C(F)(F)F)c1 | inactive |
| O=c1c(O)c(-c2ccc(O)cc2O)oc2cc(O)cc(O)c12 | inactive |
| CCOC(=O)C1=C[C@@H](OC(CC)CC)[C@H](NC(C)=O)[C@@H](N)C1 | inactive |

— PubChem BioAssay (NCATS)
